# Experimental data: PMC11062922 (Nature Chemical Biology, 2023)
# Where two headings read alike, the source gives them in different places.
# Assays:
# Parameters in all cases: species or system human, MV4-11 + K-562 + COLO205 + SK-N-BE2 + OVCAR-8
# ACVR2B = settings: read-out: apparent Kd, n = 1
# ADCK3 = settings: read-out: apparent Kd; compound concentrations: 100 nM and 1000 nM (sheet 'Samples'), CATDS: 4.2636301284937402E-2; n = 1
# AKT2 = settings: read-out: apparent Kd; compound concentrations: 100 nM and 1000 nM (sheet 'Samples'), CATDS: 3.8315298656597697E-2; n = 1
# CDC42BPB = settings: read-out: apparent Kd; compound concentrations: 100 nM and 1000 nM (sheet 'Samples'), CATDS: 4.17361912468606E-2; n = 1
# CDC42BPG = settings: read-out: apparent Kd; compound concentrations: 100 nM and 1000 nM (sheet 'Samples'), CATDS: 4.6703461081502903E-2; n = 1
# CDK13 = settings: read-out: apparent Kd; compound concentrations: 100 nM and 1000 nM (sheet 'Samples'), CATDS: 3.8824736575062302E-2; n = 1
# CDKL5 = settings: read-out: apparent Kd; compound concentrations: 100 nM and 1000 nM (sheet 'Samples'), CATDS: 4.2225060915193902E-2; n = 1
# CIT = settings: read-out: apparent Kd; compound concentrations: 100 nM and 1000 nM (sheet 'Samples'), CATDS: 9.7052908053400402E-2; n = 1
# CSNK1A1 = settings: read-out: apparent Kd; compound concentrations: 100 nM and 1000 nM (sheet 'Samples'), CATDS: 4.3314802328408702E-2; n = 1
# CSNK1D = settings: read-out: apparent Kd; compound concentrations: 100 nM and 1000 nM (sheet 'Samples'), CATDS: 5.2512295854069302E-2; n = 1
# CSNK1E = settings: read-out: apparent Kd; compound concentrations: 100 nM and 1000 nM (sheet 'Samples'), CATDS: 4.5718432207302401E-2; n = 1
# GAK = settings: read-out: apparent Kd, compound concentrations: 100 nM and 1000 nM (sheet 'Samples'), n = 1
# MAP3K12 = settings: read-out: apparent Kd; compound concentrations: 100 nM and 1000 nM (sheet 'Samples'), CATDS: 4.3727049359112501E-2; n = 1
# MAP3K4 = settings: read-out: apparent Kd; compound concentrations: 100 nM and 1000 nM (sheet 'Samples'), CATDS: 4.0498159279946502E-2; n = 1
# MTOR = settings: read-out: apparent Kd; compound concentrations: 100 nM and 1000 nM (sheet 'Samples'), CATDS: 6.6094429766625107E-2; n = 1
# PIK3CA = settings: read-out: apparent Kd; compound concentrations: 100 nM and 1000 nM (sheet 'Samples'), CATDS: 0.16597567422928799; n = 1
# PRKCD = settings: read-out: apparent Kd; compound concentrations: 100 nM and 1000 nM (sheet 'Samples'), CATDS: 3.8004287822733102E-2; n = 1
# ROCK1 = settings: read-out: apparent Kd; compound concentrations: 100 nM and 1000 nM (sheet 'Samples'), CATDS: 9.5371648246972293E-2; n = 1
# ROCK2 = settings: read-out: apparent Kd; compound concentrations: 100 nM and 1000 nM (sheet 'Samples'), CATDS: 9.3527332019104195E-2; n = 1
# TESK1 = settings: read-out: apparent Kd; compound concentrations: 100 nM and 1000 nM (sheet 'Samples'), CATDS: 4.6585684962704203E-2; n = 1
# BCR = settings: read-out: apparent Kd, compound concentrations: 100 nM and 1000 nM (sheet 'Samples'), n = 1
# EPHA1 = settings: read-out: apparent Kd, compound concentrations: 100 nM and 1000 nM (sheet 'Samples'), n = 1
# PTK6 = settings: read-out: apparent Kd, n = 1
# RET = settings: read-out: apparent Kd, compound concentrations: 100 nM and 1000 nM (sheet 'Samples'), n = 1
# RIPK2 = settings: read-out: apparent Kd, compound concentrations: 100 nM and 1000 nM (sheet 'Samples'), n = 1
# RIPK3 = settings: read-out: apparent Kd, compound concentrations: 100 nM and 1000 nM (sheet 'Samples'), n = 1
# SIK2 = settings: read-out: apparent Kd, compound concentrations: 100 nM and 1000 nM (sheet 'Samples'), n = 1
# JAK2 = settings: read-out: apparent Kd; compound concentrations: 100 nM and 1000 nM (sheet 'Samples'), CATDS: 0.147380455866959; n = 1
# BMPR1A = settings: read-out: apparent Kd; compound concentrations:100 nM and 1000 nM (sheet 'Samples'); n = 1
# CDK6 = settings: read-out: apparent Kd; compound concentrations:100 nM and 1000 nM (sheet 'Samples'); n = 1
# MAP2K2 = settings: read-out: apparent Kd; compound concentrations:100 nM and 1000 nM (sheet 'Samples'); n = 1
# MAP2K5 = settings: read-out: apparent Kd; compound concentrations:100 nM and 1000 nM (sheet 'Samples'); n = 1
# NNT = settings: read-out: apparent Kd; compound concentrations:100 nM and 1000 nM (sheet 'Samples'); n = 1
# NQO1 = settings: read-out: apparent Kd; compound concentrations:100 nM and 1000 nM (sheet 'Samples'); n = 1
# PDGFRB = settings: read-out: apparent Kd; compound concentrations:100 nM and 1000 nM (sheet 'Samples'); n = 1
# PRKCI = settings: read-out: apparent Kd; compound concentrations:100 nM and 1000 nM (sheet 'Samples'); n = 1
# PRKCZ = settings: read-out: apparent Kd; compound concentrations:100 nM and 1000 nM (sheet 'Samples'); n = 1
# RIOK2 = settings: read-out: apparent Kd; compound concentrations:100 nM and 1000 nM (sheet 'Samples'); n = 1
# TESK2 = settings: read-out: apparent Kd; compound concentrations:100 nM and 1000 nM (sheet 'Samples'); n = 1
# TP53RK = settings: read-out: apparent Kd; compound concentrations:100 nM and 1000 nM (sheet 'Samples'); n = 1
# [1] = compound concentrations:100 nM and 1000 nM (sheet 'Samples')
smiles,measurement,setting,value
Cl.Cl.NCC(NC(=O)c1cc(-c2cccnc2)c(-c2ccnc3[nH]ccc23)s1)c1ccccc1.NCC(NC(=O)c1cc(-c2cccnc2)c(-c2ccnc3[nH]ccc23)s1)c1ccccc1 (stereo not shown) [GSK1323434A],potency estimated from few doses,"ACVR2B; compound concentrations: 100 nM and 1000 nM (sheet 'Samples'), CATDS: 4.2186627256430298E-2",1740 nM
same,potency estimated from few doses,ADCK3,1690 nM
same,potency estimated from few doses,AKT2,2290 nM
same,potency estimated from few doses,CDC42BPB,1790 nM
same,potency estimated from few doses,CDC42BPG,1340 nM
same,potency estimated from few doses,CDK13,2200 nM
same,potency estimated from few doses,CDKL5,1730 nM
same,potency estimated from few doses,CIT,344 nM
same,potency estimated from few doses,CSNK1A1,1620 nM
same,potency estimated from few doses,CSNK1D,1030 nM
same,potency estimated from few doses,CSNK1E,1410 nM
same,potency estimated from few doses,GAK; CATDS: 5.0119839441511702E-2,1140 nM
same,potency estimated from few doses,MAP3K12,1580 nM
same,potency estimated from few doses,MAP3K4,1940 nM
same,potency estimated from few doses,MTOR,653 nM
same,potency estimated from few doses,PIK3CA,161 nM
same,potency estimated from few doses,PRKCD,2350 nM
same,potency estimated from few doses,ROCK1,354 nM
same,potency estimated from few doses,ROCK2,364 nM
same,potency estimated from few doses,TESK1,1350 nM
Fc1cc(Cl)ccc1Nc1ccnc2cc(-c3ccc(CN4CCCCC4)o3)ccc12 [GW560116X],potency estimated from few doses,"ACVR2B; compound concentrations: 100 nM and 1000 nM (sheet 'Samples'), CATDS: 8.5008478980750105E-2",1080 nM
same,potency estimated from few doses,BCR; CATDS: 0.13309110379765501,359 nM
same,potency estimated from few doses,EPHA1; CATDS: 0.10065713248800801,670 nM
same,potency estimated from few doses,GAK; CATDS: 0.10209993083840201,646 nM
same,potency estimated from few doses,"PTK6; compound concentrations: 100 nM and 1000 nM (sheet 'Samples'), CATDS: 9.8392012299874307E-2",710 nM
same,potency estimated from few doses,RET; CATDS: 0.106923709019676,577 nM
same,potency estimated from few doses,RIPK2; CATDS: 0.37039480382744999,69.3 nM
same,potency estimated from few doses,RIPK3; CATDS: 7.5580251546270003E-2,1650 nM
same,potency estimated from few doses,SIK2; CATDS: 0.152739498183388,276 nM
Fc1cc(Cl)ccc1Nc1ccnc2cc(-c3ccc(CN4CCSCC4)o3)ccc12 [GW560106X],potency estimated from few doses,"ACVR2B; compound concentrations: 100 nM and 1000 nM (sheet 'Samples'), CATDS: 8.8140626462379107E-2",1650 nM
same,potency estimated from few doses,BCR; CATDS: 0.117591173693898,830 nM
same,potency estimated from few doses,EPHA1; CATDS: 0.1160485900451,853 nM
same,potency estimated from few doses,GAK; CATDS: 9.8647992016736893E-2,1220 nM
same,potency estimated from few doses,JAK2,547 nM
same,potency estimated from few doses,RET; CATDS: 0.12743524996908201,710 nM
same,potency estimated from few doses,RIPK2; CATDS: 0.19291932694362501,357 nM
same,potency estimated from few doses,RIPK3; CATDS: 8.1688105237549893E-2,2080 nM
same,potency estimated from few doses,SIK2; CATDS: 9.6722651513250199E-2,1290 nM
Cc1cc(O)cc(C)c1/C=C/c1cncc(C(N)=O)c1 [GW435821X_KCGS],potency estimated from few doses,ACVR2B; [1],26.5 nM
same,potency estimated from few doses,BMPR1A,1200 nM
same,potency estimated from few doses,CDK6,120 nM
same,potency estimated from few doses,MAP2K2,179 nM
same,potency estimated from few doses,MAP2K5,2600 nM
same,potency estimated from few doses,NNT,2010 nM
same,potency estimated from few doses,NQO1,1150 nM
same,potency estimated from few doses,PDGFRB,1570 nM
same,potency estimated from few doses,PRKCI,2300 nM
same,potency estimated from few doses,PRKCZ,1470 nM
same,potency estimated from few doses,PTK6; [1],1460 nM
same,potency estimated from few doses,RIOK2,2280 nM
same,potency estimated from few doses,TESK2,1250 nM
same,potency estimated from few doses,TP53RK,1440 nM
